Assay [1] has as its target Acetylcholinesterase (Homo sapiens) (UniProt P22303). The experiment in a line: Acetylcholinesterase (AChE) small molecule antagonists: colormetric cell-based qHTS assay (AID 1347395). Also: nearly all actives have a fitted effect of over 30% in size. Also: potency is read from the fitted curve at half-maximal effect. In outline: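 SH-SY5Y cells, plated overnight at 37 C, were exposed to compounds for 30 min at 37 C and 5% CO2. Acetylthiocholine plus DTNB was then added, and thiocholine from endogenous AChE was quantified colorimetrically after 90 min at 37 C.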

Assay [2] shares this target. Briefly: Acetylcholinesterase (AChE) small molecule antagonists: enzyme-based qHTS assay (AID 1347397). Also: nearly all actives have a fitted effect of over 55% in size. Also: potency is read from the fitted curve at half-maximal effect. Particulars: Potency: AChE enzyme activity inhibition; outcome: AChE enzyme activity inhibition. The method in brief:
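Enzyme inhibition was scored from DTNB-detected thiocholine formed by recombinant human AChE acting on acetylthiocholine. The 30 min compound preincubation and 10 min substrate reaction were both run at room temperature, with DMSO as vehicle control.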
A general note: In qHTS, concentration-response curves come from the screen itself.

For assay [3] the target is unchanged. Briefly: Acetylcholinesterase (AChE) small molecule antagonists: enzyme-based qHTS assay with human liver microsomes (AID 1347399). Also: nearly all actives have a fitted effect of over 60% in size. Particulars: Potency: qHTS inhibition; outcome: qHTS inhibition. In outline: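 Recombinant human AChE (50 mU/mL in the enzyme mix) and human liver microsomes (0.25 mg/mL final) were preincubated with compound and NADPH (0.25 mg/mL final) for 30 min at 37 C. Acetylthiocholine/DTNB was then added; thiocholine was read colorimetrically after 10 min at room temperature.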

A number with no mark means an inactive call. Results filed as inconclusive are left out. Active and inactive are the calls of the source. Calls follow the shape of the full dose curve.

The values that follow come from PubChem BioAssay (Tox21).
% is scaled to controls: 0 for no effect and ±100 for the full control effect.

Sequence of Acetylcholinesterase (Homo sapiens) (P22303 whole entry, looked up): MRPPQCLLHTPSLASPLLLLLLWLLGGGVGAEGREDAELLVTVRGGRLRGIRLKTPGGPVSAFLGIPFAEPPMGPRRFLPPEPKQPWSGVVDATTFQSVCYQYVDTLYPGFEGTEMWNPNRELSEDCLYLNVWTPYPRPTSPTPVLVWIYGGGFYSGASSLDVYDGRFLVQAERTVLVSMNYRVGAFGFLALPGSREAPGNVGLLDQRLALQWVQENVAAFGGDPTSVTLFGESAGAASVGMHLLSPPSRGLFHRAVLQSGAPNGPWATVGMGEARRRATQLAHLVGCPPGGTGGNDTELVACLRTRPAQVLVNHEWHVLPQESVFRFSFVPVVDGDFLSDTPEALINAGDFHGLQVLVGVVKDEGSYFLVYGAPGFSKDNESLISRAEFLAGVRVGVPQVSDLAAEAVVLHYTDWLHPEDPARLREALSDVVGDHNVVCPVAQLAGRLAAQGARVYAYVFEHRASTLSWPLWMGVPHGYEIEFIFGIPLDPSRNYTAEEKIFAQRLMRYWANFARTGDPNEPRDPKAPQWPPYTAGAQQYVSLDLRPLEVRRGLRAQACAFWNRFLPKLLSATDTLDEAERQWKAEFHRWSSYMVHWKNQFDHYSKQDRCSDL

In the case of `O=C(N[C@H](CO)[C@H](O)c1ccc([N+](=O)[O-])cc1)C(Cl)Cl`, the Potency result in assay [1], in assay [2] and in assay [3] was “inactive” in each case.
For the molecule `O=C(CCN1CCC(c2ccccc2)C1)c1ccc2c(c1)OCCO2` (centres undefined), the Potency in assay [1] is 30.9 µM (active). The Potency result in assay [2] and in assay [3] was “inactive” each time.
`c1ccc([C@H]2CN3CCSC3=N2)cc1`: the call in assay [1], in assay [2] and in assay [3] was inactive.
With `COc1c(C)c2c(c(O)c1C/C=C(\C)CCC(=O)OCCN1CCOCC1)C(=O)OC2`, the Potency in assay [1] was 27.5 µM (active). In addition, the Potency result in assay [2] and in assay [3] was “inactive” each time.
Consider `CCCC(=O)O[C@]1(C(=O)CCl)[C@@H](C)C[C@H]2[C@@H]3CCC4=CC(=O)C=C[C@]4(C)[C@@]3(F)C(=O)C[C@@]21C`, for which the Potency entry in assay [1], in assay [2] and in assay [3] was “inactive” each time.
With `C=CC(=O)NCOCC(C)C`, the Potency result in assay [1], in assay [2] and in assay [3] was “inactive” throughout.
On to `COc1ccccc1N1CCN(CCCNc2cc(=O)n(C)c(=O)n2C)CC1`, for which the Potency result in assay [1], in assay [2] and in assay [3] was “inactive” each time.
`CSc1ccc(Oc2ccc(S(N)(=O)=O)cc2CN(C)C)cc1C`: the Potency result in assay [1], in assay [2] and in assay [3] was “inactive” each time.
For `CCCCC/C=C\C=C\C(=O)OCC`, the Potency result in assay [1], in assay [2] and in assay [3] was “inactive” each time.
As for `Oc1ccc(C2CNCCc3c2cc(O)c(O)c3Cl)cc1` (centres undefined), the Potency entry in assay [1], in assay [2] and in assay [3] was “inactive” each time.
With `CCCCCCCCCCCCCCCCCl`, in assay [1], the activity, negative = inhibition was 0.0979% [at 23.6 µM]. The activity change, negative = inhibition in assay [2] is 0.4% [at 23.6 µM]; in assay [3], 2.03% [at 23.6 µM].
For `CC1(CN2CCC(n3c(=O)[nH]c4ccccc43)CC2)OCc2ccccc2-n2cccc21` (centres undefined), the Potency result in assay [1], in assay [2] and in assay [3] was “inactive” each time.
In the case of `CCOC(=O)c1ccc(C#Cc2ccc3c(c2)C(C)(C)CCS3)nc1`, the Potency result in assay [1], in assay [2] and in assay [3] was “inactive” in each case.
As for `c1ccc(C(O[C@H]2CCCN(CCc3ccc4c(c3)OCO4)C2)c2ccccc2)cc1`, the Potency entry in assay [1], in assay [2] and in assay [3] was “inactive” in each case.
Take `COC(=O)C(c1ccccc1Cl)N1CCc2sccc2C1` (centres undefined): the Potency entry in assay [1], in assay [2] and in assay [3] was “inactive” each time.
Take `O=C(CCCN1CCN(c2ccc(F)cc2)CC1)NC1c2ccccc2CSc2ccccc21` (centres undefined): the Potency result in assay [1], in assay [2] and in assay [3] was “inactive” each time.
`CCOc1ccc(C(=O)OCCN(CC)CC)cc1`: the Potency result in assay [1], in assay [2] and in assay [3] was “inactive” throughout.
Consider `CCN(CC)CCOc1ccccc1C(=O)CCc1ccccc1`, for which the Potency entry in assay [1], in assay [2] and in assay [3] was “inactive” throughout.
Take `CCCCC(CC)COP(=O)(O)O` (centres undefined): the Potency result in assay [1], in assay [2] and in assay [3] was “inactive” throughout.
In the case of `Nc1cccc2c(N)cccc12`, the Potency entry in assay [1], in assay [2] and in assay [3] was “inactive” throughout.
With `Cc1ccccc1C(=O)O`, the Potency entry in assay [1], in assay [2] and in assay [3] was “inactive” each time.
For `CCCCCCCC/C=C/C(=O)O`, the Potency result in assay [1], in assay [2] and in assay [3] was “inactive” throughout.
As to `CN(C)CCN(Cc1ccccc1)c1ccccn1`, the Potency entry in assay [1], in assay [2] and in assay [3] was “inactive” each time.
As for `CN(C)CCOC1=Cc2ccccc2Sc2ccc(Cl)cc21`, the Potency result in assay [1], in assay [2] and in assay [3] was “inactive” each time.
On to `CCCCCCCCCCCCCCCC[N+](C)(C)CCN(Cc1ccc(OC)cc1)c1ncccn1`, for which the Potency result in assay [1] and in assay [3] was “inactive” each time. Further, in assay [2], the Potency was 34.7 µM (active).
With `NC(=O)c1ncn([C@@H]2O[C@H](CO)[C@@H](O)[C@H]2O)c1O`, the Potency result in assay [1], in assay [2] and in assay [3] was “inactive” throughout.
For `COc1ccc2nc(SCc3ncc(C)c(OC)c3C)[nH]c2c1`, the Potency entry in assay [1], in assay [2] and in assay [3] was “inactive” each time.
As to `COCC(=O)O[C@]1(CCN(C)CCCc2nc3ccccc3[nH]2)CCc2cc(F)ccc2[C@@H]1C(C)C`, the Potency entry in assay [1], in assay [2] and in assay [3] was “inactive” in each case.
For the molecule `CCN1CCN(C(=O)N[C@@H](C(=O)N[C@@H]2C(=O)N3C(C(=O)O)=C(CSc4nnnn4C)CS[C@H]23)c2ccc(O)cc2)C(=O)C1=O`, the Potency entry in assay [1], in assay [2] and in assay [3] was “inactive” each time.
On to `CCOC(=O)C(C)O` (centres undefined), for which the Potency entry in assay [1], in assay [2] and in assay [3] was “inactive” throughout.
`Cc1c(N)cccc1Cl`: the Potency entry in assay [1], in assay [2] and in assay [3] was “inactive” each time.
In the case of `Oc1ccc(C2(c3ccc(O)cc3)CC3CC2C2CCCC32)cc1` (centres undefined), the Potency entry in assay [1] and in assay [3] was “inactive” each time. Also, in assay [2], the Potency is 76.5 µM (active).
As to `CC(=O)Nc1ccc(S(=O)(=O)Nc2cc(C)on2)cc1`, the Potency entry in assay [1], in assay [2] and in assay [3] was “inactive” each time.
Consider `COC(C)OC`, for which the Potency entry in assay [1], in assay [2] and in assay [3] was “inactive” each time.
Turning to `CC[C@H](C)[C@H](N)C(=O)O`, the Potency result in assay [1], in assay [2] and in assay [3] was “inactive” in each case.
Regarding `Cc1nc(-c2ccc(OCC(C)C)c(C#N)c2)sc1C(=O)O`, the Potency in assay [1] is 27.5 µM (active). Further, the Potency entry in assay [2] and in assay [3] was “inactive” each time.
In the case of `OCC(CO)N[C@H]1C[C@](O)(CO)[C@@H](O)[C@H](O)[C@H]1O`, the Potency entry in assay [1], in assay [2] and in assay [3] was “inactive” in each case.
With `COc1cc(NC(C)CCCN)c2ncccc2c1` (centres undefined), the Potency entry in assay [1], in assay [2] and in assay [3] was “inactive” throughout.
On to `O=[N+]([O-])c1ccc(O/N=C/c2cc(Br)c(O)c(Br)c2)c([N+](=O)[O-])c1`, for which the Potency result in assay [1], in assay [2] and in assay [3] was “inactive” in each case.
For `COc1cc(N)c(Cl)cc1C(=O)NC1CCN(CCCOc2ccc(F)cc2)CC1OC` (centres undefined), the Potency result in assay [1], in assay [2] and in assay [3] was “inactive” in each case.
On to `CC(C)(C)c1nnc(NS(=O)(=O)c2ccc(N)cc2)s1`, for which the Potency result in assay [1], in assay [2] and in assay [3] was “inactive” each time.
`OCCN1CN(CCO)CN(CCO)C1`: the Potency entry in assay [1], in assay [2] and in assay [3] was “inactive” in each case.
With `N=C(N)c1ccc2cc(OC(=O)c3ccc(N=C(N)N)cc3)ccc2c1`, the Potency in assay [1] is 27.5 µM (active). Moreover, the call in assay [2] and in assay [3] was inactive.
